Data on six compounds can be found in PubChem BioAssay (EPA / NIEHS).

Inconclusive results are not listed. Calls of active or inactive are those of the source. Rule for the calls, unless noted: active = hit-call score of the fitted dose curve at least 0.9, where 1 is the maximum; inactive = score below 0.9.

A short description of experiment [1]: BSK_4H_Eotaxin3: BioMAP Diversity Plus: 4H Assay for Eotaxin 3 Biomarker Activity (AID 2283000).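 For outcome: CCL26 protein level quantified by ELISA in parallel with SRB cytotoxicity check.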 Particulars: primary human endothelial cells (HUVEC); actives raise or lower the signal. In outline: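 Eotaxin-3 (CCL26) levels were measured by ELISA in HUVEC primary cultures 24 h post-dosing. Gain or loss of signal was fitted in both directions, with DMSO serving as baseline and negative control.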

In experiment [2] the target is human Peroxisome Proliferator-activated Receptor delta (PPARd), PPARD (gene 5467) (UniProt Q03181). The experiment can be described thus: ATG_PPARd_TRANS: Attagene TRANS-FACTORIAL HepG2 Assay for human Peroxisome Proliferator-activated Receptor delta (PPARd) (AID 2283002; active = hit-call score of the fitted dose curve at least 0.9, where 1 is the maximum). The method, boiled down: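 Multiplexed trans-activation format: HepG2 liver cells expressing exogenous NR-Gal4 chimeras and GAL4-UAS reporters were exposed for 24 h. Reporter mRNA was detected by RT-PCR with capillary electrophoresis fluorescence; activity fitted as gain of signal relative to DMSO.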

Read-out in experiment [3]: Intercellular Adhesion Molecule 1 (ICAM1), ICAM1 (gene 3383)
The experiment can be described thus: BSK_3C_ICAM1: BioMAP Diversity Plus: 3C Assay for Intercellular Adhesion Molecule 1 (ICAM1) Biomarker Activity (AID 2283003). The note with it: primary human endothelial cells (HUVEC); actives raise or lower the signal. In outline:
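ELISA readout of ICAM1 in human umbilical vein endothelial cells in the 3C system, taken 24 h post-dose. Gain or loss of signal versus DMSO was fitted in both directions, with SRB total-protein staining run in parallel.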

Experiment [4] in a line: BSK_3C_Proliferation: Cell Proliferation Assessment in the BioMAP Diversity Plus: 3C Assay (AID 2283006).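 For AC50: potency may reflect either rise or fall in cell number versus DMSO.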 The note with it: primary human endothelial cells (HUVEC). The method, boiled down:
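Proliferation as total protein: sulforhodamine B (0.1%) stain of TCA-fixed subconfluent human umbilical vein endothelial cells, absorbance 560 nm, 48 h after dosing. Activity fitted in both directions against DMSO baseline.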

For experiment [5], the target named is Peroxisome proliferator-activated receptor gamma (Homo sapiens) (UniProt P37231). Briefly: ATG_PPARg_TRANS: Attagene TRANS-FACTORIAL HepG2 Assay for human Peroxisome Proliferator-activated Receptor-gamma (PPARg) (AID 2283007; active = hit-call score of the fitted dose curve at least 0.9, where 1 is the maximum). The method, boiled down:
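Multiplexed reporter transcription units in HepG2, 24 h dosing, reporter transcripts quantified by fluorescent RT-PCR and capillary electrophoresis. Increase over DMSO scored.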

In experiment [6] the target is Nuclear receptor subfamily 1 group I member 2 (Homo sapiens) (UniProt O75469). Briefly: ATG_PXR_TRANS: Attagene TRANS-FACTORIAL HepG2 Assay for human Pregnane X Receptor (PXR) (AID 2283008; active = hit-call score of the fitted dose curve at least 0.9, where 1 is the maximum). In outline: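 Trans-factorial format: exogenous NR-Gal4 fusion activity, not endogenous factor, in transfected human HepG2 liver cells. After 24 h dosing, RNA isolated, reverse-transcribed, amplified and resolved by capillary electrophoresis; induction scored versus DMSO.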

Experiment [7] deals with human Retinoic Acid Receptor gamma (RARg), RARG (gene 5916) (UniProt P13631). Briefly: ATG_RARg_TRANS: Attagene TRANS-FACTORIAL HepG2 Assay for human Retinoic Acid Receptor gamma (RARg) (AID 2283009; active = hit-call score of the fitted dose curve at least 0.9, where 1 is the maximum). In outline: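 Transactivation of exogenous RARg-Gal4 fusion measured as reporter transcript induction after 24 h in transfected HepG2 cells. RNA reverse-transcribed, amplified, fluorescently labeled and resolved by capillary electrophoresis; increase relative to DMSO.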

Experiment [8] has as its target human RAR-related Orphan Receptor beta (RORb), RORB (gene 6096) (UniProt Q92753). Briefly: ATG_RORb_TRANS: Attagene TRANS-FACTORIAL HepG2 Assay for human RAR-related Orphan Receptor beta (RORb) (AID 2283010; active = hit-call score of the fitted dose curve at least 0.9, where 1 is the maximum). The method, boiled down:
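Read-out is reporter mRNA induction, quantified by RT-PCR with fluorescent capillary electrophoresis, 24 h post-dose in transiently transfected HepG2 expressing exogenous NR-Gal4 chimera. Activity fitted upward versus DMSO.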

Experiment [9] concerns the target Retinoic acid receptor RXR-alpha (Homo sapiens) (UniProt P19793). The experiment can be described thus: ATG_RXRa_TRANS: Attagene TRANS-FACTORIAL HepG2 Assay for human Retinoid X Receptor alpha (RXRa) (AID 2283012; active = hit-call score of the fitted dose curve at least 0.9, where 1 is the maximum). In outline:
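TRANS format reporting activity of exogenous RXRa-Gal4 chimera in transiently transfected HepG2, 24 h exposure. Reporter transcripts quantified by RT-PCR with capillary electrophoresis, with gain of signal scored relative to DMSO.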

Experiment [10] has as its target human Retinoid X Receptor beta (RXRb), RXRB (gene 6257) (UniProt P28702). The experiment can be described thus: ATG_RXRb_TRANS: Attagene TRANS-FACTORIAL HepG2 Assay for human Retinoid X Receptor beta (RXRb) (AID 2283013; active = hit-call score of the fitted dose curve at least 0.9, where 1 is the maximum). The method, boiled down:
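Readout is reporter transcript induction after 24 h dosing. It is measured by RT-PCR of total RNA followed by fluorescent capillary electrophoresis. HepG2 liver cells carry transfected multiple reporter units driven by an exogenous RXRb-Gal4 fusion; activity is relative to DMSO.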

In experiment [11] the target is human Thyroid Receptor alpha (THRa1), THRA (gene 7067) (UniProt P10827). The experiment can be described thus: ATG_THRa1_TRANS: Attagene TRANS-FACTORIAL HepG2 Assay for human Thyroid Receptor alpha (THRa1) (AID 2283014; active = hit-call score of the fitted dose curve at least 0.9, where 1 is the maximum). In outline: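 HepG2 cells transiently transfected with chimeric NR-Gal4 and GAL4-UAS reporter units, dosed 24 h. Reporter mRNA quantified by RT-PCR, fluorescent labeling, HpaI digestion and capillary electrophoresis; gain-of-signal fit versus DMSO.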

Read-out in experiment [12]: E-selectin (Homo sapiens) (UniProt P16581)
The experiment can be described thus: BSK_3C_Eselectin: BioMAP Diversity Plus: 3C Assay for Eselectin Biomarker Activity (AID 2283015).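 For outcome: cell surface E-selectin protein quantified by ELISA 24 h after dosing.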 The note with it: primary human endothelial cells (HUVEC); actives raise or lower the signal. The method, boiled down: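 Primary human umbilical vein endothelial cells (3C system), read 24 h after compound addition; E-selectin measured by ELISA. Bidirectional curve fitting against DMSO baseline; cytotoxicity by parallel SRB total-protein staining.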

Read-out in experiment [13]: Interleukin-1 alpha (IL1a), IL1A (gene 3552)
The experiment can be described thus: BSK_BE3C_IL1a: BioMAP Diversity Plus: BE3C Assay for Interleukin-1 alpha (IL1a) Biomarker Activity (AID 2283016). The note with it: primary human bronchial epithelial cells; actives raise or lower the signal. In outline:
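IL-1a measured by ELISA after 24 h treatment of human primary bronchial epithelial cells, with gain or loss of signal fitted versus DMSO. Parallel cultures stained with SRB gauge overt cytotoxicity.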

Read-out in experiment [14]: Monocyte Chemoattractant Protein-1 (MCP1), CCL2 (gene 6347)
The experiment can be described thus: BSK_3C_MCP1: BioMAP Diversity Plus: 3C Assay for Monocyte Chemoattractant Protein-1 (MCP1) Biomarker Activity (AID 2283017). The note with it: primary human endothelial cells (HUVEC); actives raise or lower the signal. The method, boiled down:
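Human umbilical vein endothelial cells (3C system) exposed to chemicals for 24 h; MCP-1 quantified by ELISA against the DMSO baseline with bidirectional fitting, and parallel SRB staining used to assess cytotoxicity.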

Read-out in experiment [15]: Monocyte Chemoattractant Protein-1 (MCP1), CCL2 (gene 6347)
Briefly: BSK_4H_MCP1: BioMAP Diversity Plus: 4H Assay for Monocyte Chemoattractant Protein-1 (MCP1) Biomarker Activity (AID 2283018). Particulars: primary human endothelial cells (HUVEC); actives raise or lower the signal. In outline:
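ELISA of MCP-1 (CCL2) 24 h after chemical dosing of HUVEC in the BioMAP 4H system. Gain or loss versus DMSO fitted; parallel SRB staining (560 nm) tracked overt cytotoxicity.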

Read-out in experiment [16]: Human Leukocyte Antigen - DR isotype (HLADR), HLA-DRA (gene 3122)
Briefly: BSK_3C_HLADR: BioMAP Diversity Plus: 3C Assay for Human Leukocyte Antigen - DR isotype (HLADR) Biomarker Activity (AID 2283019).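 For outcome: ELISA of cell-surface HLA-DR on HUVEC 24 h after dosing.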 The note with it: primary human endothelial cells (HUVEC); actives raise or lower the signal. In outline:
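HUVEC monoculture, HLA-DR measured by ELISA 24 h after chemical dosing. Fitted bidirectionally against DMSO baseline; parallel SRB staining assessed cytotoxicity, with 3C proliferation read by SRB at 48 h.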

Read-out in experiment [17]: Interleukin-8 (IL8), CXCL8 (gene 3576)
The experiment can be described thus: BSK_3C_IL8: BioMAP Diversity Plus: 3C Assay for Interleukin-8 (IL8) Biomarker Activity (AID 2283020). The note with it: primary human endothelial cells (HUVEC); actives raise or lower the signal. In outline: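 IL-8 was measured by ELISA in HUVEC cultures 24 h after chemical dosing, with gain or loss of signal fitted relative to DMSO. Parallel SRB total-protein staining tracked overt cytotoxicity.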

Experiment [18] addresses human Retinoic Acid Receptor beta (RARb), RARB (gene 5915) (UniProt P10826). The experiment can be described thus: ATG_RARb_TRANS: Attagene TRANS-FACTORIAL HepG2 Assay for human Retinoic Acid Receptor beta (AID 2283004; active = hit-call score of the fitted dose curve at least 0.9, where 1 is the maximum). In outline:
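HepG2 cells were transiently transfected with GAL4-UAS reporter units that report activity of exogenous chimeric NR-Gal4 proteins, then exposed to compound for 24 h. Reporter mRNA was quantified by RT-PCR with capillary electrophoresis fluorescence, as gain of signal over DMSO.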

In experiment [19] the target is human RAR-related Orphan Receptor gamma (RORg), RORC (gene 6097) (UniProt P51449). Briefly: ATG_RORg_TRANS: Attagene TRANS-FACTORIAL HepG2 Assay for human RAR-related Orphan Receptor gamma (RORg) (AID 2283011; active = hit-call score of the fitted dose curve at least 0.9, where 1 is the maximum). The method, boiled down: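 HepG2 cells transiently transfected with GAL4-UAS reporter units and chimeric RORg-Gal4 construct; after 24 h chemical exposure, reporter mRNA measured by RT-PCR with fluorescent capillary electrophoresis, gain of signal fitted against DMSO.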

Experiment [20] concerns the target human Peroxisome Proliferator-activated Receptor alpha (PPARa), PPARA (gene 5465) (UniProt Q07869). The experiment can be described thus: ATG_PPARa_TRANS: Attagene TRANS-FACTORIAL HepG2 Assay for human Peroxisome Proliferator-activated Receptor alpha (PPARa) (AID 2283001; active = hit-call score of the fitted dose curve at least 0.9, where 1 is the maximum). In outline:
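Cells (HepG2) are transfected with multiple reporter transcription units, exposed to chemical for 24 h, then total RNA is reverse-transcribed and amplified. Labelled products are quantified by capillary electrophoresis; induction is referenced to DMSO.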

Chain of human Peroxisome Proliferator-activated Receptor delta (PPARd), PPARD (gene 5467) (Q03181 whole entry, looked up, the tested form may be a part): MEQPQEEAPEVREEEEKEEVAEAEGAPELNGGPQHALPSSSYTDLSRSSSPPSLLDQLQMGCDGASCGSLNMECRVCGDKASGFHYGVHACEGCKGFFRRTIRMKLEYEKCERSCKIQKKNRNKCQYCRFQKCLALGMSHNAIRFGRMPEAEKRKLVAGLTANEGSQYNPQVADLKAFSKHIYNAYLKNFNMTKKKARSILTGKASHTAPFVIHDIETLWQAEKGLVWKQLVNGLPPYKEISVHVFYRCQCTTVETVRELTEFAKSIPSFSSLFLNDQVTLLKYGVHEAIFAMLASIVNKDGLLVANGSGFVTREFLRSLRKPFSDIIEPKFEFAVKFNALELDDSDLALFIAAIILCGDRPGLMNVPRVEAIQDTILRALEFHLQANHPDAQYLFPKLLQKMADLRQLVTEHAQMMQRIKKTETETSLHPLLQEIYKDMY
Chain of human Thyroid Receptor alpha (THRa1), THRA (gene 7067) (P10827 whole entry, looked up, the tested form may be a part): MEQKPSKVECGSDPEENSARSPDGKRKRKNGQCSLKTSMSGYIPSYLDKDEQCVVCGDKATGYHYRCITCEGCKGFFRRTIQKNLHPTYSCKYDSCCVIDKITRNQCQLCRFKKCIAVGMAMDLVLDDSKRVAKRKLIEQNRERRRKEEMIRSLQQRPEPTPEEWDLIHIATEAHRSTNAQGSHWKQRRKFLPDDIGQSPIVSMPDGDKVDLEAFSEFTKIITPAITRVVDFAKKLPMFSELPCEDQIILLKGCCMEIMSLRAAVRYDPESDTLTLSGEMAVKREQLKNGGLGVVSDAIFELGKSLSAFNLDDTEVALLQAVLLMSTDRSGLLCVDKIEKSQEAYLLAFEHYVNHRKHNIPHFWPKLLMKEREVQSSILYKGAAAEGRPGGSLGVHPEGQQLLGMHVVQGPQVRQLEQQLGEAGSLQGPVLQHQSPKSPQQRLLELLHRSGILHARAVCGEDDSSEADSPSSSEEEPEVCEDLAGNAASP
Chain of Nuclear receptor subfamily 1 group I member 2 (Homo sapiens) (O75469 whole entry, looked up, the tested form may be a part): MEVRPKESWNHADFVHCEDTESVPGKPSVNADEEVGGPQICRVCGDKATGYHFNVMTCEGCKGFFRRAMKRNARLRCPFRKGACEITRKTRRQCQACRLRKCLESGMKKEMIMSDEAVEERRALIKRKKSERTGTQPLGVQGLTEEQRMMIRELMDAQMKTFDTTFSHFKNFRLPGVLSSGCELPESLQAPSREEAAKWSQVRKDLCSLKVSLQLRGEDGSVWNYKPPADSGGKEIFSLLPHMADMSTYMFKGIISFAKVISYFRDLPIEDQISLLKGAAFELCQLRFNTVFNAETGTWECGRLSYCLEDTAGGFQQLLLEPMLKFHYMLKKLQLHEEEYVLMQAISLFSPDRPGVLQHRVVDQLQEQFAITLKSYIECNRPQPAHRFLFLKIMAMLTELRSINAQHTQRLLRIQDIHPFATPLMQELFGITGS
Chain of human Retinoic Acid Receptor beta (RARb), RARB (gene 5915) (P10826 whole entry, looked up, the tested form may be a part): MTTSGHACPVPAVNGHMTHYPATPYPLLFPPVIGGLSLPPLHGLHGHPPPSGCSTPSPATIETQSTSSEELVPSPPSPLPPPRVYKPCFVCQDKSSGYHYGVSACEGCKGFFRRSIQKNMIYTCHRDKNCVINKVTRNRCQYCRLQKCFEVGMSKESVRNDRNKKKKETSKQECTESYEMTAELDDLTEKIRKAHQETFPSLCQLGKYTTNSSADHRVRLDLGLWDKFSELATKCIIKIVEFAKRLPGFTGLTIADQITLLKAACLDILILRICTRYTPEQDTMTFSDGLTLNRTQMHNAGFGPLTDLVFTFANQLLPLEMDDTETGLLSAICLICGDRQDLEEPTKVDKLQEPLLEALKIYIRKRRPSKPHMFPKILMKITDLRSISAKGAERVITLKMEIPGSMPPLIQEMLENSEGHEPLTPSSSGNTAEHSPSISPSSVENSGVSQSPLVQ
Chain of Retinoic acid receptor RXR-alpha (Homo sapiens) (P19793 whole entry, looked up, the tested form may be a part): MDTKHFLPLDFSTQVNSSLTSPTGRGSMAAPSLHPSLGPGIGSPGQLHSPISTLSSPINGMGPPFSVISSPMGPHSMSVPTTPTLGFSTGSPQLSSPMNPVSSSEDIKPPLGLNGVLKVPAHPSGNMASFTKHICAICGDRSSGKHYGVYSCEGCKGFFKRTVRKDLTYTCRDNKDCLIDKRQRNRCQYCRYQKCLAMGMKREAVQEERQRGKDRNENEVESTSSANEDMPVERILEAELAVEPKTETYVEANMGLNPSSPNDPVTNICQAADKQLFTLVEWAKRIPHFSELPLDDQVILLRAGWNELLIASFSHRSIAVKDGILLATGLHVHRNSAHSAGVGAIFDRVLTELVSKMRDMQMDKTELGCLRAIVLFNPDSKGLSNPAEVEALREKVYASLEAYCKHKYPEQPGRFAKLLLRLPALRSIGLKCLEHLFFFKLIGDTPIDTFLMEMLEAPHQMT
Chain of Peroxisome proliferator-activated receptor gamma (Homo sapiens) (P37231 whole entry, looked up): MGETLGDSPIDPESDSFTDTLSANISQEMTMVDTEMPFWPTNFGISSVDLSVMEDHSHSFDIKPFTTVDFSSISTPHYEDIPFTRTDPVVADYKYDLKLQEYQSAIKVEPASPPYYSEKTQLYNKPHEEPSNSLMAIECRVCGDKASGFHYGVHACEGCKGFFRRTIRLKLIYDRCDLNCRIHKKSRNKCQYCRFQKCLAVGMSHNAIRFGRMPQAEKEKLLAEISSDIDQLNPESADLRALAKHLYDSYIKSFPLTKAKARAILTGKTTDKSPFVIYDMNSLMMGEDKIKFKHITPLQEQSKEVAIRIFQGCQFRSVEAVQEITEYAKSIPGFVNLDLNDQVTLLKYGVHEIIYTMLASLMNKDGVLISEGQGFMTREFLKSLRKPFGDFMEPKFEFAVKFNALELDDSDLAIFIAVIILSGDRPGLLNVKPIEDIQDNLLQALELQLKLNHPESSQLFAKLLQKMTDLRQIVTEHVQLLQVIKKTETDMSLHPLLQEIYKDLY
Chain of E-selectin (Homo sapiens) (P16581 whole entry, looked up): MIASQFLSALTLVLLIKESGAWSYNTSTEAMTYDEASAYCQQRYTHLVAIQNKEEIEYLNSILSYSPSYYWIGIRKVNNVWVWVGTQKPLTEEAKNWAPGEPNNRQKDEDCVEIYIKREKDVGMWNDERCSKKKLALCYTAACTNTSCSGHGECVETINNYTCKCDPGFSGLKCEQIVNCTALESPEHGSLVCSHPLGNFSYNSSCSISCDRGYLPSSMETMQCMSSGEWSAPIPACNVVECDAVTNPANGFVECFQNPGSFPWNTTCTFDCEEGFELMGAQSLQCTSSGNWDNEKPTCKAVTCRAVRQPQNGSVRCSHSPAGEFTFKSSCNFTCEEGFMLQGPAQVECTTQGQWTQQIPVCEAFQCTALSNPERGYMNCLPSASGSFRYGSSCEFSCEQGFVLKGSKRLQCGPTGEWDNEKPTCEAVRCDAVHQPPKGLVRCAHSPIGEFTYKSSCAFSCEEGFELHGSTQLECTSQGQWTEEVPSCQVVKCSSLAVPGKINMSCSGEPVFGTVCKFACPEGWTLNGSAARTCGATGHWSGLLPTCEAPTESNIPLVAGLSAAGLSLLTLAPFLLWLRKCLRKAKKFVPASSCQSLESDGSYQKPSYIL
Chain of human Retinoic Acid Receptor gamma (RARg), RARG (gene 5916) (P13631 whole entry, looked up, the tested form may be a part): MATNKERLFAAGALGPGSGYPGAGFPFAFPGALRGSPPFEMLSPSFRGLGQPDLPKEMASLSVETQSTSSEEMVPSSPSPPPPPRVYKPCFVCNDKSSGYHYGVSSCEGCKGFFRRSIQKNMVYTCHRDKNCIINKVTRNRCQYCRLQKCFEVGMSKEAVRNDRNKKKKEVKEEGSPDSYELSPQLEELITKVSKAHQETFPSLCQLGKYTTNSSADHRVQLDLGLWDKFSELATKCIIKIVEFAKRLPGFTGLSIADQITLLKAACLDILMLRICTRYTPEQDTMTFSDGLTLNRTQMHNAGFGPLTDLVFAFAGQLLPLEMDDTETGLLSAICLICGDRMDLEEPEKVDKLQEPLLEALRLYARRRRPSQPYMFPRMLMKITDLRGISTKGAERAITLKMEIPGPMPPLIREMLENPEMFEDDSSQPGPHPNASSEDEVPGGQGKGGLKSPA
Chain of human Retinoid X Receptor beta (RXRb), RXRB (gene 6257) (P28702 whole entry, looked up, the tested form may be a part): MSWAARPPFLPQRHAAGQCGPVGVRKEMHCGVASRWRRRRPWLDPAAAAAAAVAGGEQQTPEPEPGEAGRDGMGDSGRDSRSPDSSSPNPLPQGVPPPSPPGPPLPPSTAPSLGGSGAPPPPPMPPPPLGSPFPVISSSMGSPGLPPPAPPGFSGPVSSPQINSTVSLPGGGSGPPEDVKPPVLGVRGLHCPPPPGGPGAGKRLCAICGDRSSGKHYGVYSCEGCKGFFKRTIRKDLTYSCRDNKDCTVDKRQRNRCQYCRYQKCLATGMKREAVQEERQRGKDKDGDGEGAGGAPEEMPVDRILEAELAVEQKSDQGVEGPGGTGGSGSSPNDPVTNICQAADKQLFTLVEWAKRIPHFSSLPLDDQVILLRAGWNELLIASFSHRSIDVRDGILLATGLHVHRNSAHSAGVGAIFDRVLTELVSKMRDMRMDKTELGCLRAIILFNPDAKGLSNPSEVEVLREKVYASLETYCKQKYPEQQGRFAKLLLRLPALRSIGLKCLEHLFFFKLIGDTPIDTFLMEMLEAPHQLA
Chain of human RAR-related Orphan Receptor gamma (RORg), RORC (gene 6097) (P51449 whole entry, looked up, the tested form may be a part): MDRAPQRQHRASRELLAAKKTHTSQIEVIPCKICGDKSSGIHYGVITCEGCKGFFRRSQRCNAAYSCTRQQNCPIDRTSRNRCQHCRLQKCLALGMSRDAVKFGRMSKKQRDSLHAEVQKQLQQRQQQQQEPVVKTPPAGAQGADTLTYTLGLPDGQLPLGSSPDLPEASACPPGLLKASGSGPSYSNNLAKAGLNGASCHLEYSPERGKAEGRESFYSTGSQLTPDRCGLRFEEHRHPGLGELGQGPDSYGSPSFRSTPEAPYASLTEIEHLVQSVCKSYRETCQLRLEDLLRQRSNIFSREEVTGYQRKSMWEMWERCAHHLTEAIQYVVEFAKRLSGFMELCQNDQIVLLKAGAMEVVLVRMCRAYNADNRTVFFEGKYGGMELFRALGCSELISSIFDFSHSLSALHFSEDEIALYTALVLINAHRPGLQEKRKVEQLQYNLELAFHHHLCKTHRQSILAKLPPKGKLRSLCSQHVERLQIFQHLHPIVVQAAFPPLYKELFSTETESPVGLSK

As to `CCOP(=S)(Oc1cnc(C(C)(C)C)nc1)OC(C)C` (configuration not stated), the AC50 in experiment [1] is 31.9 µM (active); in experiment [4] it was 33.3 µM (active); in [12] it was 31.2 µM (active); in [14], 38 µM (active); in experiment [15], 33.4 µM (active); in experiment [16], 31.3 µM (active). For the same compound, the AC50 in experiment [17] is 30.2 µM (active). The call in [2], in [3], in experiment [5], in [6], in experiment [7] and in [8] was inactive. Moreover, the result in experiment [9], in [10], in [11] and in [13] was inactive.
As to `CSC1=N[C@@](C)(c2ccccc2)C(=O)N1Nc1ccccc1`, the AC50 in [1] is 25.3 µM (active); in experiment [4], 18.9 µM (active); in experiment [12], 6.26 µM (active); in experiment [15], 27.8 µM (active); in [16], 5.87 µM (active); in experiment [17], 8.64 µM (active). Further, the call in [2], in experiment [3], in experiment [5], in experiment [6], in experiment [9] and in experiment [10] was inactive. Also, the outcome in [11], in experiment [13] and in [14] was inactive.
As for `CCc1cccc(C)c1N(C(=O)CCl)C(C)COC` (configuration not stated), the outcome in experiment [1], in experiment [3], in experiment [18], in experiment [4], in experiment [6] and in experiment [10] was inactive. Also, the result in experiment [12], in experiment [13], in experiment [14], in experiment [15], in [16] and in experiment [17] was inactive. In experiment [5], the AC50 was 13.5 µM (active).
On to `CNc1cnn(-c2cccc(C(F)(F)F)c2)c(=O)c1Cl`, for which the result in experiment [1], in experiment [2], in experiment [3], in [18], in experiment [4] and in [5] was inactive. The call in [6], in [7], in experiment [19], in experiment [10], in experiment [11] and in experiment [12] was inactive. For the same compound, the result in [13], in [14], in experiment [15] and in experiment [17] was inactive. The AC50 in [16] was 3.97 µM (active).
As to `S=C1NCCN1`, the outcome in [1], in experiment [3], in experiment [18], in experiment [4], in experiment [5] and in experiment [6] was inactive. For the same compound, the result in [19], in [10], in experiment [12], in experiment [13], in experiment [14] and in experiment [15] was inactive. Moreover, the result in experiment [16] and in [17] was inactive.
Take `CC1=NNC(=O)N(/N=C/c2cccnc2)C1`: the outcome in [1], in experiment [20], in experiment [3], in experiment [4], in [5] and in experiment [6] was inactive. Further, the compound was classed as inactive in experiment [7], in experiment [9], in experiment [10], in [11], in [12] and in [13]. For the same compound, the outcome in experiment [14], in experiment [15], in experiment [16] and in experiment [17] was inactive.
